Laboratory results reported in the supplement of paper PMC13380429.

Test system: Vero E6 infected with SARS-CoV-2
Experiment: inhibition of SARS-CoV-2 cytopathic effect; higher = more antiviral protection, active = above 15
Settings: 48 h

Measured: inhibition of SARS-CoV-2 cytopathic effect

COc1cc2c(NC3CCN(C(C)C)CC3)nc(C3CCCCC3)nc2cc1OCCCN1CCCC1
inactive: 1 nM 0.58% | 8.33 nM -2.43% | 100 nM -1.38% | 833.33 nM -2.98%
active: 10000 nM 59.6%

CC1(C)OC(=O)NC1=O [dimethadione]
inactive: 1 nM -1.41% | 8.33 nM -1.5% | 100 nM 0.11% | 833.33 nM 0.78% | 10000 nM 0.15%

Nc1nc2c(ncn2COC(CO)CO)c(=O)[nH]1 [ganciclovir]
inactive: 1 nM 0.29% | 8.33 nM 0.09% | 100 nM 2.75% | 833.33 nM -1.42% | 10000 nM -1.71%

c1nc(CC2CCNCC2)c[nH]1 [immepip]
inactive: 1 nM -1.43% | 8.33 nM -3.19% | 100 nM -3.25% | 833.33 nM -0.04% | 10000 nM 0.13%

COC(=O)[C@@H]1CC2=CC(=O)CC[C@]2(C)[C@@]23O[C@@H]2C[C@@]2(C)[C@@H](CC[C@@]24CCC(=O)O4)[C@H]13 [eplerenone]
inactive: 1 nM 0.06% | 8.33 nM 2.8% | 100 nM 0.3% | 833.33 nM 1.53% | 10000 nM 0.25%

CC(C)(N)c1cc(C(=O)N[C@@H]2CCc3ccc(Oc4ccnc5c4CCC(=O)N5)cc3C2)cc(C(F)(F)F)c1
inactive: 1 nM 0.3% | 8.33 nM 1.69% | 100 nM 1.9% | 833.33 nM -3.12% | 10000 nM -8.56%

Clc1ccc(C(Cn2ccnc2)OCc2c(Cl)cccc2Cl)c(Cl)c1 (stereo not given) [isoconazole]
inactive: 1 nM 0.43% | 8.33 nM 0.08% | 100 nM 1.75% | 833.33 nM 1.3% | 10000 nM -2.37%

O=C(O)COCCN1CCN(C(c2ccccc2)c2ccc(Cl)cc2)CC1 (stereo not given) [cetirizine]
inactive: 1 nM -1.03% | 8.33 nM 1.14% | 100 nM -0.08% | 833.33 nM 0.99% | 10000 nM -2.71%

CCc1c(-c2ccccc2)c(-c2ccccc2)nn1-c1ccccc1-c1cccc(OCC(=O)O)c1
inactive: 1 nM -2.24% | 8.33 nM 3.84% | 100 nM 0.2% | 833.33 nM 0.13% | 10000 nM -0.58%

CN(C)CCc1c[nH]c2ccc(C[C@H]3COC(=O)N3)cc12 [zolmitriptan]
inactive: 1 nM -2.55% | 8.33 nM 2.01% | 100 nM -1.58% | 833.33 nM -2.13% | 10000 nM -2.93%

C[C@@H]1COCCN1c1cc(C2([S@](C)(=N)=O)CC2)nc(-c2ccnc3[nH]ccc23)n1
inactive: 1 nM -1.91% | 8.33 nM -1.92% | 100 nM 0.5% | 833.33 nM 1.27% | 10000 nM 1.76%

CN1C(=O)N(c2cc(Cl)cc(Cl)c2)C(=O)[C@]12CN(c1ccc(C(=O)O)cn1)C[C@H]2c1ccc(C#N)cc1
inactive: 1 nM 1.7% | 8.33 nM 0.43% | 100 nM 1.42% | 833.33 nM 1.84% | 10000 nM 1.57%

CC1(C)OC(=O)C(OCC2CC2)=C1c1ccc(S(C)(=O)=O)cc1 [firocoxib]
inactive: 1 nM -1.63% | 8.33 nM -1.5% | 100 nM 0.34% | 833.33 nM 0.04% | 10000 nM -1.02%

C[C@@]1(F)[C@H](O)[C@@H](CO)O[C@H]1n1ccc(N)nc1=O
inactive: 1 nM 0.11% | 8.33 nM -0.83% | 100 nM -0.8% | 833.33 nM 1.12% | 10000 nM 0.26%

Nc1cc(C(F)(F)F)c(-c2nc(N3CCOCC3)nc(N3CCOCC3)n2)cn1
inactive: 1 nM -0.85% | 8.33 nM 5.6% | 100 nM 1.97% | 833.33 nM 1.89% | 10000 nM -3.26%

COc1cc(NC(=O)c2cccc(-n3cc(NC(=O)Nc4cccc(C)c4)cn3)c2)cc(OC)c1OC
inactive: 1 nM -0.97% | 8.33 nM -0.75% | 100 nM 2.66% | 833.33 nM 0.39% | 10000 nM -0.61%

CCCCCCCCCCCCC/C=C/[C@@H](O)[C@@H](N)CO[P@](=O)(O)OCC[N+](C)(C)C [sphingosylphosphorylcholine]
inactive: 1 nM -0.9% | 8.33 nM -2.99% | 100 nM 3.74% | 833.33 nM -2.02% | 10000 nM 3.54%

O=C1Cc2c([nH]c3ccc(Br)cc23)-c2ccccc2N1 [kenpaullone]
inactive: 1 nM -1.82% | 8.33 nM -2.19% | 100 nM 0.37% | 833.33 nM 0.56% | 10000 nM 12%

CCCCNNC(=O)c1ccc(Br)cc1
inactive: 1 nM 2.76% | 8.33 nM 1.2% | 100 nM 2.26% | 833.33 nM 3.31% | 10000 nM -5.28%

CC(C)n1nc(C#Cc2ccccc2)c2c(N)ncnc21
inactive: 1 nM 0.9% | 8.33 nM -1.43% | 100 nM -4.23% | 833.33 nM 0.67% | 10000 nM 3.02%

Cc1ccc(=O)n(-c2ccccc2)c1 [pirfenidone]
inactive: 1 nM 3.93% | 8.33 nM 6.69% | 100 nM 3.96% | 833.33 nM 3.47% | 10000 nM 5.58%

CCOC(=O)[C@H](Cc1ccccc1)NC(=O)c1cc(Cl)c(OCCN2CCN(C)CC2)c(Cl)c1O
inactive: 1 nM -1.93% | 8.33 nM 1.91% | 100 nM 0.81% | 833.33 nM -1.07% | 10000 nM 2.79%

C[C@H](N)[C@H](O)c1ccc(O)c(O)c1 [levonordefrin]
inactive: 1 nM -3.75% | 8.33 nM 0.14% | 100 nM -1.88% | 833.33 nM 1.27% | 10000 nM -2.48%

CN(C)CC[C@@]1(c2ccc(Cl)cc2)Cc2ccccc2C(=O)O1 (racemic)
inactive: 1 nM -1.76% | 8.33 nM -2.36% | 100 nM -1.71% | 833.33 nM -2.86% | 10000 nM -3.54%

CCCCOc1ccc(C(=O)CCN2CCCCC2)cc1 [dyclonine]
inactive: 1 nM 2.76% | 8.33 nM 3.66% | 100 nM 3.14% | 833.33 nM 3.62% | 10000 nM -0.75%

Nc1ccc2cc3ccc(N)cc3nc2c1 [proflavine-hemisulfate]
inactive: 1 nM -1.46% | 8.33 nM -2.57% | 100 nM -0.42% | 833.33 nM 1.94% | 10000 nM -8.75%

CC1(N)CCN(c2cnc(-c3cccc(Cl)c3Cl)c(N)n2)CC1
inactive: 1 nM -2.86% | 8.33 nM 2.23% | 100 nM 2.58% | 833.33 nM -1.51% | 10000 nM -9.83%

Oc1ccc2c3c1O[C@H]1c4[nH]c5ccccc5c4C[C@@]4(O)[C@@H](C2)N(CC2CC2)CC[C@]314 [naltrindole]
inactive: 1 nM 1.74% | 8.33 nM 3.59% | 100 nM 1.09% | 833.33 nM 0.82% | 10000 nM -3.58%

S=C=Nc1ccc(N=C=S)cc1 [bitoscanate]
inactive: 1 nM -1.75% | 8.33 nM 0.45% | 100 nM -0.83% | 833.33 nM 0.38% | 10000 nM -2.58%

CC1=C(C)C(=O)C(C(CCCCCC(=O)O)c2ccccc2)=C(C)C1=O (stereo not given) [seratrodast]
inactive: 1 nM -0.6% | 8.33 nM -1.68% | 100 nM 1.92% | 833.33 nM 2.24% | 10000 nM 1.24%

O=c1[nH]c(CCl)nc2sc3c(c12)CCCC3
inactive: 1 nM -1.17% | 8.33 nM -1.84% | 100 nM -1.12% | 833.33 nM 0.17% | 10000 nM 12.3%

O=S(=O)(O)Oc1ccc(C(c2ccc(OS(=O)(=O)O)cc2)c2ccccn2)cc1 [sodium-picosulfate]
inactive: 1 nM -1.14% | 8.33 nM -0.13% | 100 nM 0.34% | 833.33 nM 5.9% | 10000 nM -5.74%

CC(C)(CO)CCCCCCC(C)(C)CO [gemcadiol]
inactive: 1 nM -2.86% | 8.33 nM -2.01% | 100 nM -1.65% | 833.33 nM -2.84% | 10000 nM -2.43%

NC(=O)c1ccc(F)c2c1C[C@@H](N(C1CCC1)C1CCC1)CO2 [robalzotan]
inactive: 1 nM -1.71% | 8.33 nM 2.76% | 100 nM 1.8% | 833.33 nM 0.98% | 10000 nM 3.7%

Nc1nc(F)nc2c1ncn2[C@@H]1O[C@H](COP(=O)(O)O)[C@@H](O)[C@@H]1O [fludarabine-phosphate]
inactive: 1 nM 1.37% | 8.33 nM 1.76% | 100 nM -0.32% | 833.33 nM 1.79% | 10000 nM -4.26%

O=C(Oc1ccc([N+](=O)[O-])cc1)N1CCN(Cc2cccc(Oc3ccccc3)c2)CC1
inactive: 1 nM -1.56% | 8.33 nM -2.22% | 100 nM -1.22% | 833.33 nM -1.53% | 10000 nM 1.51%

CCn1cc(C(=O)O)c(=O)c2cnc(N3CCCC3)nc21 [piromidic-acid]
inactive: 1 nM -0.85% | 8.33 nM 1.01% | 100 nM 0.19% | 833.33 nM -0.21% | 10000 nM -1.75%

COc1cccc(OCCCN)c1-c1cc(Nc2cnc(C#N)cn2)n[nH]1
inactive: 1 nM -0.1% | 8.33 nM 0.79% | 100 nM -1.17% | 833.33 nM -4.06% | 10000 nM -3.92%

CN(CCOc1ccc(CC2SC(=O)NC2=O)cc1)c1ccccn1 (stereo not given) [rosiglitazone]
inactive: 1 nM -1.76% | 8.33 nM -2.53% | 100 nM -4.45% | 833.33 nM -0.37% | 10000 nM 1.48%

CCNCCS(=O)(=O)NC[C@@]1(c2ccccc2)SC(NC(=O)C(C)(C)C)=NN1C(=O)C(C)(C)C [litronesib]
inactive: 1 nM 2.17% | 8.33 nM 5.24% | 100 nM 2.46% | 833.33 nM 0.96% | 10000 nM 0.39%

O=c1cc(N2CCOCC2)oc2c(-c3ccccc3)cccc12
inactive: 1 nM -0.31% | 8.33 nM 1.39% | 100 nM 0.59% | 833.33 nM -1.92% | 10000 nM -5.7%
